Screens from PubChem.
Sampled rows, rich in hits. Any-hit rate of the full collection: about 5.2%.
Sfp PPTase inh – qHTS Assay for Inhibitors of Bacillus subtilis Sfp phosphopantetheinyl transferase (PPTase); Biochemical Sfp PPTase activity, qHTS; 3.5% of 310,000 active; AID 1490, 2009; Potency, µM, most hits filed as inhibitors; 4'-phosphopantetheinyl transferase ffp (Bacillus subtilis), Q9F4F7;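 note: the enzyme is Sfp with the accession as filed and its product quenches rhodamine fluorescence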
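After 15 min at room temperature with compound, 15 nM Sfp received 5 uM rhodamine-CoA plus 12.5 uM BHQ-2-ybbR (50 mM Hepes pH 7.6, 10 mM MgCl2). Rate came from the fluorescence difference over 30 min, ex 525/em 598 nm.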
FBPA coupling cs – qHTS Assay for Inhibitors of Fructose-1,6-bisphosphate Aldolase from Giardia Lamblia: Coupling assay counterscreen; coupling enzyme system counterscreen, AmpLite Red fluorescence; activity change, negative = inhibition, % at 58.2 µM, hits read low; 0.67% of 290,000 active; AID 2472, 2010; in the data active = activity change below about -30%
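Final compound at 57.5 uM, incubated 10 min at RT with coupling enzyme reagent (glyceraldehyde-3-phosphate), then 20 min with substrate and AmpLite Red detection. Fluorescence read at 525/598 nm; tests interference with the coupling assay, not aldolase inhibition.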
Tau ThT inhib – qHTS for Inhibitors of Tau Fibril Formation, Thioflavin T Binding. Microtubule-associated protein tau (Homo sapiens), P10636. Potency, µM (doses to about 57.4 µM), hits mostly inhibitors. 2.1% of 270,000 active. recombinant tau K18 P301L, heparin-induced fibrillization, ThT fluorescence; note: nearly all actives have a fitted effect of over 55% in size
Target sequence (P10636 561-689 P618L limits assumed): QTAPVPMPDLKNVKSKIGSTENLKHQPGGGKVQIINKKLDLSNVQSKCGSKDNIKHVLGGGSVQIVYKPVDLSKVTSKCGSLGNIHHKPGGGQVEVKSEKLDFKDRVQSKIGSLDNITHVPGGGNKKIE
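Tau K18 P301L fragment (15 uM unlabeled plus 0.24 uM Alexa 594-labeled) in 100 mM sodium acetate pH 7 with compound, fibrillization induced by 20 uM heparin for 6 hr at 37 C. Thioflavin T (30 uM) added, fluorescence read after 1 hr (ex 450, em 510 nm).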
Tau fluor counter – Counterscreen qHTS for Inhibitors of Tau Fibril Formation, Fluorescence Polarization; tau K18 P301L (four-repeat tau fragment) Alexa594 fluorescence, heparin fibrillization; Potency, µM (doses to about 57.7 µM); 0.93% of 280,000 active; AID 1463, 2008; note: nearly all actives have a fitted effect of over 55% in size
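Human K18 P301L tau (15 uM unlabeled plus 0.24 uM Alexa 594-labeled, final) in 100 mM sodium acetate pH 7 was mixed with compound and 20 uM heparin and incubated 6 hr at 37 C.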
Tau FP inhib – qHTS for Inhibitors of Tau Fibril Formation, Fluorescence Polarization | AID 1468, 2008 | K18 P301L tau heparin fibrillization, Alexa594 FP, 6 h | 0.39% of 280,000 active | Potency, µM (top dose mostly 57.7 µM), hits mostly inhibitors; note: nearly all actives have a fitted effect of over 55% in size
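Human tau K18 […] P301L fragment, 15 uM unlabeled plus 0.24 uM Alexa 594-labeled tau (final), with compound and 20 uM heparin in 100 mM sodium acetate pH 7; 6 hr at 37 C, then Alexa 594 FP read.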
Numbers stand for hits; n = inactive; u = inconclusive; x = no result shown; [ ] = dose if it differs, or a comment. Unless noted, calls come from the whole dose curve; as a rule, active = well fitted curve in the direction sought with a large enough effect; inconclusive = small, poorly fitted or top-dose-only effect, or another doubt; inactive = no such curve, though single readings can be large; an effect the other way counts as inactive or inconclusive.

SMILES	Sfp PPTase inh	FBPA coupling cs	Tau ThT inhib	Tau fluor counter	Tau FP inhib
CC(=O)Nc1sc(N/N=C/c2ccc(N(C)C)cc2)nc1-c1ccc(C)cc1	n	n	16µM	32µM[quencher]	n
Cc1ccc(O)c(C(=O)c2cc(C#N)c(=O)n(-c3nccs3)c2)c1	50µM	n	u	u	n
COc1cccc(-c2ccc3c(N)c(C(=O)c4ccc(F)cc4)sc3n2)c1	x	x	u	3.16µM[quencher]	u
Cc1ccc(/C=C/C(=O)NCc2ccco2)o1	32µM	n	u	n	u
CCOC(=O)C1=C(C)N=c2s/c(=C\c3ccc(OCC(=O)O)cc3)c(=O)n2C1c1ccc(Cl)cc1 (stereo not drawn)	n	n	x	x	x
Cc1sc(NC(=O)c2ccccc2)c(C(=O)NC(C)C)c1C	n	n	n	n	n
CCCCCCCCCCCCC[N+](C)(C)Cc1ccccc1	n	n	n	n	n
CCOc1ccc(NC(=O)CCCn2c(C)c3cnn(-c4ccccc4)c(=O)c3c2C)cc1	x	x	n	n	n
COC(=O)C1=C(O)/C(=C\c2ccc(CNS(=O)(=O)c3ccccc3)o2)N=C1C	50µM	n	14µM	u	u
CCC(C)C(=O)Nc1nc(C)c(-c2csc(Nc3ccc(Cl)cc3)n2)s1 (stereo not drawn)	n	n	u	14µM[quencher]	n
Cc1[nH]c2ccccc2c1CCN(Cc1cccs1)C(=S)Nc1ccccc1	n	n	n	11µM[quencher]	n
CCc1ccc(NC(=O)CSc2nc3c(c(=O)[nH]2)CN(Cc2ccc(C)cc2)CC3)cc1	x	x	n	n	n
Cc1cccc2cc(C(c3nnnn3Cc3ccccc3)N3CCN(C)CC3)c(=O)[nH]c12 (stereo not drawn)	n	n	n	n	n
Cc1ccccc1-c1nsc(SCC(=O)c2ccc(Cl)cc2)n1	n	n	n	n	n
O=C1CCC(=O)N1CCC(c1ccc(F)cc1)c1ccco1 (stereo not drawn)	n	n	n	n	n
CC(C)CC(=O)NCC(c1ccc2c(c1)OCO2)N1CCN(c2ccccc2F)CC1 (stereo not drawn)	x	x	n	n	n
N#Cc1c(-c2ccncc2)c2c([nH]c1=S)CCCC2	5µM	-36	u	n	n
O=[N+]([O-])c1cccc(-c2nc(-c3cccs3)c(-c3cccs3)[nH]2)c1	n	n	u	11.2µM[quencher]	n
CCc1n[nH]c(=S)n1/N=C/c1cc(Br)c(O)c(OC)c1	79µM	n	n	n	n
Oc1ccc(Cl)cc1/C=C/c1ccc2cccc(O)c2n1	n	n	u	25.1µM[quencher]	u
Cc1ccc(-c2nn(C)c(=O)c3ccccc23)cc1S(=O)(=O)NCCCN(C)C	x	x	n	n	n
CC(=O)Nc1ccc(/C=C/c2ccc3c([N+](=O)[O-])cccc3n2)cc1	n	n	1.4µM	n	n
O=C(CSc1ccc(-c2ccco2)nn1)NCc1ccccc1	22µM	n	u	n	n
Cn1c(-c2ccc(Br)o2)nc2cc(Br)ccc21	40µM	n	u	n	n
CCn1c(C(=O)NCc2ccccc2OC)cc2sccc21	x	x	n	n	n
SMILES	Sfp PPTase inh	FBPA coupling cs	Tau ThT inhib	Tau fluor counter	Tau FP inhib
COc1ccc(N)c2c1C(=O)c1ccccc1C2=O	n	n	16µM	n	u
O=C(CCSc1ccc(Cl)cc1)N1CCN(c2ccc(O)cc2)CC1	79µM	n	u	u	n
CCCNc1nc(N2CCOCC2)nc(N2CCOCC2)n1	n	n	n	n	n
Cc1ccc(/C=C(\C#N)C(=O)NCc2ccco2)o1	50µM	n	n	n	n
Cc1ncc(CN2CCCC(C(=O)Nc3ccc(-c4ccco4)cc3)C2)cn1 (stereo not drawn)	32µM	x	x	x	x
CCn1c(=O)cc(SCC(=O)NCc2ccccc2OC)c2ccccc21	x	x	n	n	n
Cc1nn(CC(=O)NCc2ccc(OC(C)C)cc2)c(=O)c2c(C)n(-c3ccc(Cl)cc3)nc12	x	x	n	n	n
